Source: PubChem BioAssay
The source made the active and inactive calls.

Experiments:
[1] = test system: Plasmodium falciparum Sir2 (PF13_0152, Sir2A); experiment: pfSir2 binders on small-molecule microarrays, primary screen, biochemical, small-molecule microarray, 635 nm fluorescence (AID 1098); conditions: small-molecule microarray binding, fluorescence 635 nm; higher = more signal;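 note: score merges spot fluorescence intensity with its signal-to-noise ratio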
[2] = small-molecule microarray binders of probe aDKK1, primary screen, biochemical, biotinylated probe, 635/667 nm fluorescence (AID 1099); conditions: higher = more signal;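 note: score merges 667nm spot fluorescence with signal to noise across triplicate slides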
[3] = small-molecule microarray binders of probe aCHRDL2, primary screen, biochemical, biotinylated probe, 635/667 nm fluorescence (AID 1100); conditions: higher = more signal
[4] = splicing luciferase reporter signal modulators, primary screen, spliceosome inhibition project, cell-based, HEK293, splice +/- reporter (AID 1101); conditions: luminescence, 24 h, higher = more signal, called active from +8 up or from −8 down;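 note: HEK293 cells carrying a splicing-competent luciferase reporter gene; test concentration not given here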
[5] = molecular target: Fibroblast growth factor 10 (Homo sapiens) (UniProt O15520); experiment: FGF10 binders on small-molecule microarrays, primary screen, biochemical, small-molecule microarray, 635 nm fluorescence (AID 1102); conditions: FGF10 binding, fluorescence 635 nm, higher = more signal
Sequence of Fibroblast growth factor 10 (Homo sapiens) (O15520 whole entry, looked up): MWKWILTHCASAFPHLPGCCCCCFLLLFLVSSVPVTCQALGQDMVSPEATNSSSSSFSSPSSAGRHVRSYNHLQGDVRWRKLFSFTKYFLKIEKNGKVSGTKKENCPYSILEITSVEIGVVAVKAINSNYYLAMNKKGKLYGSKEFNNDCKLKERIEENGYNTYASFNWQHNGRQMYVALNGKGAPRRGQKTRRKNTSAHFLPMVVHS

[6] = test system: glycogen synthase kinase-3 (GSK3A per assay name; protocol says GSK3B); experiment: GSK3 binders on small-molecule microarrays, primary screen, biochemical, small-molecule microarray, 635 nm fluorescence, GSK3A (AID 1103); conditions: small-molecule microarray binding, fluorescence 635 nm; higher = more signal; note: the record names both GSK3A and GSK3B
[7] = molecular target: Epidermal growth factor receptor (Homo sapiens) (UniProt P00533); experiment: EGFR binders on small-molecule microarrays, primary screen, biochemical, small-molecule microarray, 635 nm fluorescence (AID 1104); conditions: EGFR binding, higher = more signal;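 note: score merges 667 nm emission intensity with spot signal to noise over triplicate slides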
Sequence of Epidermal growth factor receptor (Homo sapiens) (P00533 whole entry, looked up): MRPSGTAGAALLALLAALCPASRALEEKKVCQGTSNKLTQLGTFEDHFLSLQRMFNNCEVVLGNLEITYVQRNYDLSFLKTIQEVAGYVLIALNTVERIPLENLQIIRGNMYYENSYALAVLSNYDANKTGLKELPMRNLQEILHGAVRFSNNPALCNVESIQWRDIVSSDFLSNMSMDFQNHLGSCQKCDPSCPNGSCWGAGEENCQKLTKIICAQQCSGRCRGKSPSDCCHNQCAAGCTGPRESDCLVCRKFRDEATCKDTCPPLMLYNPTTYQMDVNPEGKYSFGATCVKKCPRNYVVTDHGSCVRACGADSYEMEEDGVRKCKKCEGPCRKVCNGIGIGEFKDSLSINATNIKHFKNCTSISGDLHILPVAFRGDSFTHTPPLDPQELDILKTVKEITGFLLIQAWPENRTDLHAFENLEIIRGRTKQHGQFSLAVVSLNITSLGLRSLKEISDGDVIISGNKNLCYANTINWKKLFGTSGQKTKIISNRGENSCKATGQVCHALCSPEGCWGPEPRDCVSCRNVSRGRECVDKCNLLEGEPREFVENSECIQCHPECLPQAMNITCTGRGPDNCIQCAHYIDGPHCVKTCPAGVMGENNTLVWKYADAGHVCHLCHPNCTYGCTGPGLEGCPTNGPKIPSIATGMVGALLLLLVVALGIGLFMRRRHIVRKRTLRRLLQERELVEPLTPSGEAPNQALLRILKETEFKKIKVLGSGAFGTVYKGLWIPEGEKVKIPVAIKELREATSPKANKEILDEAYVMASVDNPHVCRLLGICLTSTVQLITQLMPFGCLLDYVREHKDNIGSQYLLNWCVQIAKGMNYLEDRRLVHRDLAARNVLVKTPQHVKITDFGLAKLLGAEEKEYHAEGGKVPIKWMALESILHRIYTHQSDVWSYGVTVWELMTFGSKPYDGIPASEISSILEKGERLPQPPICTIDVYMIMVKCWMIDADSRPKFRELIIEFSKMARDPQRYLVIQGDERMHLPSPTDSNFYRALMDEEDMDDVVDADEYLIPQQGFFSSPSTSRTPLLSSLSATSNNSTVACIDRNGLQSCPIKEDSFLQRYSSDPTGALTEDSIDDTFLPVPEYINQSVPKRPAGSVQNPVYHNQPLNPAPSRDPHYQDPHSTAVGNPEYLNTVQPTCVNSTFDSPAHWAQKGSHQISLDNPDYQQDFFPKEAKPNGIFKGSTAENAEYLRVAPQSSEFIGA

[8] = molecular target: Follistatin-related protein 3 (Homo sapiens) (UniProt O95633); experiment: FSTL3 binders on small-molecule microarrays, primary screen, biochemical, small-molecule microarray, 635 nm fluorescence (AID 1105); conditions: FSTL3 binding, higher = more signal;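 note: score merges emission near 667 nm and signal to noise per printed spot across three slides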
Sequence of Follistatin-related protein 3 (Homo sapiens) (O95633 whole entry, looked up): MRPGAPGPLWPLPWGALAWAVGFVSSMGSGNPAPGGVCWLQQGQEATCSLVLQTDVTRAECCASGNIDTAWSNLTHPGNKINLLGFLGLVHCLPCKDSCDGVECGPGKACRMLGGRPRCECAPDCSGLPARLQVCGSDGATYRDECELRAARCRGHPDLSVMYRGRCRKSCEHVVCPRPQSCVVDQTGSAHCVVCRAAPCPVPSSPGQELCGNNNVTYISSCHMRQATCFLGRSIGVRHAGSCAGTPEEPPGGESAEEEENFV

[9] = molecular target: Dickkopf-related protein 1 (Homo sapiens) (UniProt O94907); experiment: DKK1 binders on small-molecule microarrays, primary screen, biochemical, small-molecule microarray, 635 nm fluorescence scan (AID 1106); conditions: DKK1 binding, higher = more signal;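 note: score merges emission near 667 nm with signal to noise over three replicate slides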
Sequence of Dickkopf-related protein 1 (Homo sapiens) (O94907 whole entry, looked up): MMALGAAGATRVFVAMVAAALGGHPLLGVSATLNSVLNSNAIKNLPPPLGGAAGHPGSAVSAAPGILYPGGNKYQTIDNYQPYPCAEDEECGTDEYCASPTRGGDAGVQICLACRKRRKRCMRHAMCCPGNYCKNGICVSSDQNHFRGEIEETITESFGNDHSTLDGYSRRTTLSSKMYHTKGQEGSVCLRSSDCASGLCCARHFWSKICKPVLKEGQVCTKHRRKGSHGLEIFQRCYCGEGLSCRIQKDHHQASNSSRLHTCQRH

[10] = test system: Inhibin beta A chain (activin A); experiment: INHBA (activin A) binders on microarrays, primary screen, biochemical, small-molecule microarray, 635 nm fluorescence scan (AID 1107); conditions: small-molecule microarray binding, higher = more signal;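 note: mouse activin A protein probed at 4.33 µg/mL on printed slides; score merges bound-protein fluorescence near 667 nm with spot signal-to-noise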
[11] = test system: Human papillomavirus type 1a protein E7 (residues 44-93); experiment: HPV1a E7 fragment binders on microarrays, primary screen, biochemical, small-molecule microarray, residues 44-93, 635 nm fluorescence (AID 1108); conditions: small-molecule microarray binding, fluorescence 635 nm; higher = more signal;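 note: E7 fragment applied at 1 µg/mL in TBST for 1 h at 4 C; score combines spot fluorescence with its signal to noise ratio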
[12] = modulators of HCV replicon luciferase signal, primary screen, HCV replication inhibitor project, Huh7 cells, luciferase reporter (AID 1109); conditions: 48 h, higher = more signal;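 note: huh7 hepatoma cells harbouring a luciferase neomycin HCV replicon reporter; luciferase luminescence as measure of HCV replicon replication; test concentration not given here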
[13] = molecular target: Left-right determination factor 2 (Homo sapiens) (UniProt O00292); experiment: LEFTY2 binders on small-molecule microarrays, primary screen, biochemical, small-molecule microarray, 635 nm fluorescence scan (AID 1110); conditions: LEFTY2 binding, higher = more signal
Sequence of Left-right determination factor 2 (Homo sapiens) (O00292 whole entry, looked up): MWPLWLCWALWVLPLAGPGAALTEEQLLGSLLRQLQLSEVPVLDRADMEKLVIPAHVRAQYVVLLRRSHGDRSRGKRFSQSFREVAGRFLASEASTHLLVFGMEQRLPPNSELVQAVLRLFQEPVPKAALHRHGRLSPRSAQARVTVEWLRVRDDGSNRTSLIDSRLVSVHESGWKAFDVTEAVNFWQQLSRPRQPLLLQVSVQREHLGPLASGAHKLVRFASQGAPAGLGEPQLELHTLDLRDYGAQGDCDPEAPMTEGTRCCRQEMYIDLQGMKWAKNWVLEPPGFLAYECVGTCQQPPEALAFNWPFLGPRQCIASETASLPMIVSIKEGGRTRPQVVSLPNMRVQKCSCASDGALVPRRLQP

[14] = molecular target: Calmodulin-1 (Homo sapiens) (UniProt P0DP23); experiment: CALM1 binders on microarrays, EGTA buffer, profiling panel, biochemical, small-molecule microarray, Cy5-labelled CALM1 (AID 1111); conditions: Cy5-CALM1 binding fluorescence, higher = more signal;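 note: labelled calmodulin applied in Tris saline Tween buffer holding calcium plus EGTA and DTT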
[15] = molecular target: Calmodulin-1 (Homo sapiens) (UniProt P0DP23); experiment: calcium-bound CALM1 binders on microarrays, profiling panel, artefact control for SMM control-protein annotation, biochemical, small-molecule microarray, Cy5-labelled CALM1, plus calcium (AID 1112); conditions: Cy5-CALM1 binding fluorescence, higher = more signal;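 note: score merges spot fluorescence with signal to noise from triplicate slides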
[16] = small-molecule microarray binders of probe aWnt5a, primary screen, biochemical, biotinylated probe, 635/667 nm fluorescence (AID 1113); conditions: higher = more signal;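 note: score merges 667 nm fluorescence intensity with signal-to-noise per printed feature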
[17] = small-molecule microarray binders of probe aShh, primary screen, biochemical, biotinylated probe, 635/667 nm fluorescence (AID 1114); conditions: higher = more signal;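 note: probe is biotin-labelled aShh protein from a stem cell growth factor screen; measures binding of labelled protein to compounds printed on the slide; score merges feature fluorescence at 667 nm with signal-to-noise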
[18] = small-molecule microarray binders of probe aNog, primary screen, biochemical, biotinylated probe, 635/667 nm fluorescence (AID 1115); conditions: higher = more signal;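 note: probe is biotinylated aNog protein used at 0.15 µg/mL for 1 h at 4 C; z-score combines 667 nm fluorescence of each spot with its signal to noise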
[19] = molecular target: Torsin-1A-interacting protein 1 (Homo sapiens) (UniProt Q5JTV8); experiment: LAP1 binders from COS7 cell lysate, primary screen, small-molecule microarray, 635/667 nm fluorescence (AID 1116); conditions: COS7-hLAP1 lysate binding, 635 nm fluorescence, higher = more signal
Sequence of Torsin-1A-interacting protein 1 (Homo sapiens) (Q5JTV8 whole entry, looked up): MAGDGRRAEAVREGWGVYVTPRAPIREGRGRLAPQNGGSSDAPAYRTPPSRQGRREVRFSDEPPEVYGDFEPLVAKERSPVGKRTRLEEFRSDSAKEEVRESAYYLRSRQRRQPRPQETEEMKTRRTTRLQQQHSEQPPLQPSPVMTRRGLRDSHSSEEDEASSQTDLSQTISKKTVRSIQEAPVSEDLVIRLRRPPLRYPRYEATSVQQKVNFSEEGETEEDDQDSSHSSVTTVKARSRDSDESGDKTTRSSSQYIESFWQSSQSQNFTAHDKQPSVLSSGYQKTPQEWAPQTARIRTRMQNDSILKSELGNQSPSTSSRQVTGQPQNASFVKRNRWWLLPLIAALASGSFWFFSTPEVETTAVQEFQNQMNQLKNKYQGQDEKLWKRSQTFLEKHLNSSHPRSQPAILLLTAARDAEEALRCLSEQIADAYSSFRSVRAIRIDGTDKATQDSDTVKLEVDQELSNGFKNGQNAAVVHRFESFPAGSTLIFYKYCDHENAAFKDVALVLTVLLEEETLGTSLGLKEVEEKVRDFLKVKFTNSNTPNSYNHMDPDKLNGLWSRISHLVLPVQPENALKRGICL

[20] = molecular target: Alpha-bungarotoxin (Bungarus multicinctus) (UniProt P60615); experiment: alpha-bungarotoxin binders on microarray, profiling panel, artefact control for SMM control protein annotation, biochemical, small-molecule microarray, Alexa647 label, 635/667 nm fluorescence (AID 1117); conditions: alpha-BTX-A647 binding fluorescence, higher = more signal
Sequence of Alpha-bungarotoxin (Bungarus multicinctus) (P60615 whole entry, looked up): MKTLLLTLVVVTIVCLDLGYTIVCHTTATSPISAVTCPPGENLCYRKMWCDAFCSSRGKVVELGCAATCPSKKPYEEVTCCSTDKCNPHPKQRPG

SMILES	composite z-score [1]	composite z-score [2]	composite z-score [3]	z-score [4]	composite z-score [5]	composite z-score [6]	composite z-score [7]	composite z-score [8]	composite z-score [9]	composite z-score [10]	composite z-score [11]	z-score [12]	composite z-score [13]	composite z-score [14]	composite z-score [15]	composite z-score [16]	composite z-score [17]	composite z-score [18]	composite z-score [19]	composite z-score [20]
COc1ccc(CCNC(=O)[C@@]2(Sc3ccc(C)cc3)CC(=O)N(Cc3cc(C(F)(F)F)cc(C(F)(F)F)c3)[C@@H]2c2ccc(CO)cc2)cc1	0.629	0.18	1.14	0.257 (inactive)	-1.59	-0.655	-1.81	-0.927	-1.88	-0.497	-1.13	-0.146	-2.47	-0.615	-0.0998	-0.124	-0.117	-0.54	-0.282	1.24
CCCCN1CC=CC23O[C@@H]4C=CCOC(=O)[C@@H]4[C@H]2C(=O)N(C(CO)C(C)C)[C@@H]3C1=O (stereo not given in full)	-0.662	-0.353	-0.476	-0.116 (inactive)	-0.372	-0.13	-0.759	0.0236	0.185	0.843	-0.321	-1.23	-0.383	-0.782	-0.828	-0.173	-0.138	-0.381	-0.457	-0.843
O=C(NCCO)C1=C[C@H](Oc2ccccc2I)[C@@H](O)[C@H](NCc2ccc(F)cc2)C1	-1.55	-0.472	-0.552	-0.635 (inactive)	1.61	-0.814	-0.201	-1.52	1.19	-2.01	-0.938	-3.66	0.949	-0.815	-2.87	-0.237	-0.262	-0.0542	5.01	-0.89
CC(=O)NCCCC[C@@H]1NC(=O)[C@H]2C[C@@H](C(=O)NCCCCCC[N+](C)(C)C)[C@@H](c3ccc(O)cc3)N2C1=O	1.71	-0.186	-0.414	-0.652 (inactive)	0.348	0.612	0.173	0.946	1.23	0.965	1.4	1.38	0.62	-0.183	-0.906	-0.107	-0.153	0.762	0.611	0.472
COCCOC(=O)N1C(=O)[C@@]2(c3cc(C#CC4(O)CCCCCC4)ccc31)[C@H](c1ccc(OCCO)cc1)N1[C@H](c3ccccc3)[C@H](c3ccccc3)OC(=O)[C@H]1[C@@H]2C(N)=O	1.37	0.0809	0.0419	-1.47 (inactive)	1.14	1.31	0.883	1.22	0.617	1	0.448	-2.2	0.547	1.04	-0.111	-0.0472	0.199	0.53	1.73	1.9
Cc1ccc(S[C@]2(C(=O)NCCCN(C)C)CC(=O)N(Cc3ccccc3Cl)[C@@H]2c2ccc(CO)cc2I)cc1	-0.393	0.844	0.864	-1.53 (inactive)	-1.29	-1.19	-1.3	-0.551	-1.39	1.4	-0.177	-1.55	-1.7	0.0681	0.283	-0.1	-0.0681	0.692	0.49	2.46
C=CCC(OC(C)=O)[C@@H]1[C@@H](N(Cc2cc3ccccc3o2)C(=O)Cc2ccc(OC)cc2)c2cc(OCCCO)ccc2N1C(=O)Cc1ccc(OC)cc1 (stereo not given in full)	-0.193	-0.0082	0.246	-0.782 (inactive)	0.233	-0.238	0.157	-0.0138	0.214	1.3	-0.133	0.028	-0.0735	-0.211	0.158	-0.0981	-0.0626	-0.303	-0.0544	0.673
COCCOC(=O)N1C(=O)[C@@]2(c3cc(C#CCCO)ccc31)[C@H](c1ccc(O)cc1)N1[C@H](c3ccccc3)[C@H](c3ccccc3)OC(=O)[C@H]1[C@@H]2C(=O)N1CCc2cc(OC)c(OC)cc2C1	1.16	0.058	0.342	0.305 (inactive)	1.39	1.31	0.878	1.44	0.993	1.01	1.41	-0.561	1.14	0.422	-0.0529	0.129	-0.153	1.32	1.13	1.11
COc1ccc([Si](C)(C)[C@@H]2[C@@H](CC(=O)N(CCO)Cc3ccccc3)O[C@]3(C(=O)N(Cc4ccc(N5CCC5=O)cc4)c4ccccc43)[C@H]2C)cc1	1.41	-0.26	0.618	-1.9 (inactive)	0.0525	-0.808	0.359	0.953	0.919	0.0242	-0.382	-4.13	1.14	0.086	0.734	-0.176	0.0898	-0.194	0.357	0.295
CO[C@H]1O[C@H](CO)[C@@H](OC(=O)Nc2ccc(C(F)(F)F)cc2)[C@H](OC(=O)Nc2ccccc2-c2ccccc2)[C@H]1OC(=O)Nc1ccccc1-c1ccccc1	1.29	0.13	0.411	-1.03 (inactive)	1.52	1.35	0.223	1.15	0.162	0.436	1.47	-3.83	0.24	1.59	-0.135	-0.0445	0.0121	-0.136	0.731	1.36
CC(C)C[C@@H]1NC(=O)[C@@]23C(=O)N[C@@H](Cc4ccccc4)C2[C@H](C)[C@@]2(C)O[C@H]2C3/C=C/C/C=C\CNC(=O)[C@@H](CC(C)C)NC1=O (stereo not given in full)	0.331	-0.299	-0.496	-0.958 (inactive)	0.37	0.193	0.367	1.1	0.511	0.904	0.741	0.052	0.567	-0.475	-0.674	-0.101	-0.238	-0.35	0.403	0.322
